Results on seven compounds are retold here after PubChem BioAssay (Tox21).

Assay [1] in a line: qHTS assay to identify small molecule agonists of the sonic hedgehog signaling (Shh) pathway (AID 1259368; calls by dose curve;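 further: NIH/3T3-derived 3T3Gli1-Luc cells carrying a stable Gli1-driven firefly luciferase reporter; series mostly up to about 92 µM; nearly all actives have a fitted effect of over 15% in size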). In outline:
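3T3Gli1-Luc (NIH/3T3 clone, stable Gli1-Luc); 4 hr pre-incubation, then cpd in DMSO 24 hr, 37 C/5% CO2; luciferase reagent 30 min RT; luminescence.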
(In qHTS, concentration-response curves come from the screen itself.)

Assay [2] in a line: qHTS assay to identify small molecule antagonists of the sonic hedgehog signaling (Shh) pathway (AID 1259369; calls by dose curve; further: nearly all actives have a fitted effect of over 45% in size; further: potency means the concentration at half of the fitted maximal effect). An outline of the steps:
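3T3Gli1-Luc, conditioned-medium-stimulated, 24hr cpd, 37C/5% CO2; Gli1-driven firefly Luc luminescence after 30min RT with luciferase reagent. Cells plated 4hr before cpd.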

The nature of assay [3]: qHTS assay to identify small molecule agonists of the androgen receptor (AR) signaling pathway in the presence of an antagonist - cell viability counter screen (AID 1259379). Further: nearly all actives have a fitted effect of over 25% in size. Further: potency means the concentration at half of the fitted maximal effect. In outline:
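Cells: MDA-kb2 (MMTV-luc, AR and GR elements), 3,000/well, 5 hr settle. Added: nilutamide 3.0uM final, then compounds (15 conc.). Incubation: 16 hr, 37C, no CO2. Read-out: CellTiter-Fluor, 1 hr, fluorescence.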

The nature of assay [4]: qHTS assay to identify small molecule agonists of the estrogen receptor beta (ER-beta) signaling pathway - cell viability counter screen (AID 1259380). Further: nearly all actives have a fitted effect of over 30% in size. Further: potency means the concentration at half of the fitted maximal effect. An outline of the steps:
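HEK293T ER-beta-UAS-bla; 2% CS-FBS; 6 hr pre-plate, 16 hr cpd at 37C/5% CO2; LiveBLAzer read first, then CellTiter-Glo 30 min RT, luminescence.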

Assay [5] is described as follows: qHTS assay to identify small molecule antagonists of the estrogen receptor beta (ER-beta) signaling pathway - cell viability counter screen (AID 1259382). Further: series mostly up to about 92 µM; nearly all actives have a fitted effect of over 55% in size. An outline of the steps: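 Cells: ER-beta-UAS-bla HEK293T, 2,000/well, 2% CS-FBS, 6 hr settle. Cpd + E2 (1nM final), 16 hr, 37C/5% CO2. Bla FRET substrate 2 hr RT, then CellTiter-Glo 30 min RT, luminescence.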

Assay [6] deals with Estrogen receptor (Homo sapiens) (UniProt P03372). Nature of the assay: qHTS assay to identify small molecule agonists of the estrogen receptor alpha (ER-alpha) signaling pathway in the presence of an antagonist (AID 1259383; calls by dose curve; further: top concentration of the series differs between compounds; nearly all actives have a fitted effect of over 15% in size). In outline: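 VM7Luc4E2, endog. ER-alpha + 4×ERE-luc; charcoal-stripped FBS, phenol red-free, 5 d; 24hr plating; +10.0nM ICI-182,780 (final); cpds 15 conc, 22hr, 37C/5% CO2; ONE-Glo luminescence.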
Chain of Estrogen receptor (Homo sapiens) (P03372 whole entry, looked up): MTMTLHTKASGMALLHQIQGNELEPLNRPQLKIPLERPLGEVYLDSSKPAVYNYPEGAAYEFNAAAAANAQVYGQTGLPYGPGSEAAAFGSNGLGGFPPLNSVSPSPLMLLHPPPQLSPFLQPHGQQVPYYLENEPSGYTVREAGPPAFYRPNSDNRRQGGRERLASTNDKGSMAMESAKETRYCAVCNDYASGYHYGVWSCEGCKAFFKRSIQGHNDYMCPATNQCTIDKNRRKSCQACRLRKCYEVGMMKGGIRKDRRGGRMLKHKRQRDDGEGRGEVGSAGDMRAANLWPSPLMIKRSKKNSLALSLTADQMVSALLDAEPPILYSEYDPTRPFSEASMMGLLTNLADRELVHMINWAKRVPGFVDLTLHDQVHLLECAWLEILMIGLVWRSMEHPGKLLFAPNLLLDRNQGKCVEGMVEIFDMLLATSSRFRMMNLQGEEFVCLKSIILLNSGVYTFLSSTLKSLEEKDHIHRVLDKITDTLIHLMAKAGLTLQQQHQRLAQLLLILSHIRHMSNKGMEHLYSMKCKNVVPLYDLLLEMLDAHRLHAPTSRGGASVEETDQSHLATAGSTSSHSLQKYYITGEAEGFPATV

Assay [7] can be described thus: qHTS assay to identify small molecule agonists or antagonists of the thyroid stimulating hormone receptor (TSHR) signaling pathway - wild type cell line counter screen (AID 1259384; calls by dose curve). An outline of the steps:
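Wild-type Hek293 cells, 800/well, 18 h at 37C, then compound with Ro20-1724 for 30 min RT. cAMP by HTRF (cAMP-d2/anti-cAMP cryptate), 1 h RT, fluorescence read. 15 concentrations, triplicates.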

The target of assay [8] is Thyrotropin receptor (Homo sapiens) (UniProt P16473). Nature of the assay: qHTS assay to identify small molecule antagonists of the thyroid stimulating hormone receptor (TSHR) signaling pathway (AID 1259385; calls by dose curve; further: nearly all actives have a fitted effect of over 20% in size). In outline: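 TSHR-HEK293 cells (800/well) plated 18 h, then compounds with Ro20-1724 and TSH at 1.5 ng/mL final, 30 min at room temperature. cAMP quantified by HTRF (cAMP-d2/anti-cAMP-cryptate, 1 h); 15 concentrations in triplicate.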
Chain of Thyrotropin receptor (Homo sapiens) (P16473 whole entry, looked up): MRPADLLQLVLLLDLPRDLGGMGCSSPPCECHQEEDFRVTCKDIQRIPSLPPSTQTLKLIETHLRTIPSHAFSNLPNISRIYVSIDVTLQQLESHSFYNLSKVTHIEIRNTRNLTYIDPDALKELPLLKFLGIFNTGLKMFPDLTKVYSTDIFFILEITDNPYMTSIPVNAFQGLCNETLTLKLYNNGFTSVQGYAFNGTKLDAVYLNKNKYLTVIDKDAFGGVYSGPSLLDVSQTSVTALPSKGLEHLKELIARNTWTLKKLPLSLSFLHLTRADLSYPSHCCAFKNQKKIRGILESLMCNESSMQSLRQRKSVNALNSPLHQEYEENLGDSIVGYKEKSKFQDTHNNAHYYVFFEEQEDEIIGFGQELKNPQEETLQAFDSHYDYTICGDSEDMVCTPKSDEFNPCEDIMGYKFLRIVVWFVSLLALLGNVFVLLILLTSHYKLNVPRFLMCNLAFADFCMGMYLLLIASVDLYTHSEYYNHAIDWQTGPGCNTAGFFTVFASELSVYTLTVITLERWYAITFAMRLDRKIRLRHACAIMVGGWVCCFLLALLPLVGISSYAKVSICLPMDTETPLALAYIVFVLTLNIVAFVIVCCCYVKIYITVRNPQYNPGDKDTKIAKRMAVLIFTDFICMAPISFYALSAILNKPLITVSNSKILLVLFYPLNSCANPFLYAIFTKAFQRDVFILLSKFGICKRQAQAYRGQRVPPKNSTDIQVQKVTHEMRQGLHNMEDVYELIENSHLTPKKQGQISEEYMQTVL

The nature of assay [9]: qHTS assay to identify small molecule agonists of the estrogen receptor alpha (ER-alpha) signaling pathway in the presence of an antagonist - cell viability counter screen (AID 1259386).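 Further: cells exposed to compounds for 22 h at 37 °C before the viability read; nearly all actives have a fitted effect of over 30% in size.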 Further: potency means the concentration at half of the fitted maximal effect. An outline of the steps:
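VM7Luc4E2, stripped-serum pre-culture 5 d; 24hr plating; +ICI-182,780 10.0nM final; cpds 15 conc, 22hr, 37C/5% CO2; CellTiter-Fluor added at 21hr, fluorescence 1hr later.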

The target in assay [10] is Progesterone receptor (Homo sapiens) (UniProt P06401). Nature of the assay: qHTS assay to identify small molecule agonists of the progesterone receptor (PR) signaling pathway (AID 1346784; calls by dose curve; further: nearly all actives have a fitted effect of over 30% in size). In outline: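 Agonist qHTS: compounds pinned onto 3,000 PR-UAS-bla HEK 293T cells per well in charcoal-stripped serum medium, 16hr at 37C, then beta-lactamase activity measured by LiveBLAzer FRET fluorescence after 2 hours at room temperature.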
Chain of Progesterone receptor (Homo sapiens) (P06401 whole entry, looked up): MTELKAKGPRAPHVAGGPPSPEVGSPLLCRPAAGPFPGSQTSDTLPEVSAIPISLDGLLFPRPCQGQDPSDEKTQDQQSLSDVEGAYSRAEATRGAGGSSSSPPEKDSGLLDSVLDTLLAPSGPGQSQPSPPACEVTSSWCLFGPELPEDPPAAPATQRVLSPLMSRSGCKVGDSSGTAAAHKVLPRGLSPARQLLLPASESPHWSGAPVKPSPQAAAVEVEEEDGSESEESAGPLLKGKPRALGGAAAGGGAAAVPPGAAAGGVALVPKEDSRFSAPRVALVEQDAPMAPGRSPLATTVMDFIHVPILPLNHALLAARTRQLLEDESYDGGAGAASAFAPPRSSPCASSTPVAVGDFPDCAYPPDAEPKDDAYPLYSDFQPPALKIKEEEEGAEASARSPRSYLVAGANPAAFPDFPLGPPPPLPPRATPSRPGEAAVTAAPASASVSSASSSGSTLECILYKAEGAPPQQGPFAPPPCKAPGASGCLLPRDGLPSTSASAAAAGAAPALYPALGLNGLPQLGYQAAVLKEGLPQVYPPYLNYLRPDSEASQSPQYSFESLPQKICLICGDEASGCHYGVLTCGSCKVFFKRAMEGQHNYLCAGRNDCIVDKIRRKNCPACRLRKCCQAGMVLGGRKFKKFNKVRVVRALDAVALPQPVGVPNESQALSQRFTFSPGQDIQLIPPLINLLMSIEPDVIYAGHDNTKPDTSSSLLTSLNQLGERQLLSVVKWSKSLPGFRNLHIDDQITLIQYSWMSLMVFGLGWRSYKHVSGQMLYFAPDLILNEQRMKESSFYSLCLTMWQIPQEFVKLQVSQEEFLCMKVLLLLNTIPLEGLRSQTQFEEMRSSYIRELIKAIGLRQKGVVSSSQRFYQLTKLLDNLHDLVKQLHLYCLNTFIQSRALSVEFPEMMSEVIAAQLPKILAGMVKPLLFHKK

Assay [11] has the same target. Nature of the assay: qHTS assay to identify small molecule antagonists of the progesterone receptor (PR) signaling pathway (AID 1346795; active means well fitted inhibition curve with a large enough effect in the signal ratio in the repeat runs, not every such curve was filed as active; the % refers to the signal ratio; further: potency means the concentration at half of the fitted maximal effect). An outline of the steps: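 Antagonist mode with agonist R5020 at 1 nM final and 16 hr incubation at 37C. Reporter was beta-lactamase driven by UAS in HEK293T (PR-UAS-bla), 2% charcoal-stripped serum; signal from LiveBLAzer FRET substrate, 2 hr at room temperature.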

The nature of assay [12]: qHTS assay to identify small molecule antagonists of the progesterone receptor (PR) signaling pathway - cell viability counter screen (AID 1346798). Further: series mostly up to about 92 µM; nearly all actives have a fitted effect of over 50% in size. An outline of the steps:
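Cytotoxicity read as CellTiter-Glo luminescence (30 min, room temperature) in the same wells as the beta-lactamase readout. HEK293T PR-UAS-bla cells in charcoal-stripped 2% FBS received compound and R5020, then 16 h at 37C, 5% CO2.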

Assay [13] can be described thus: qHTS assay to identify small molecule agonists of the progesterone receptor (PR) signaling pathway - cell viability counter screen (AID 1346799; calls by dose curve; further: nearly all actives have a fitted effect of over 45% in size). An outline of the steps:
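Cytotoxicity measured by CellTiter-Glo luminescence (30 min, RT) in the same wells as the PR beta-lactamase agonist read. Those HEK293T cells had 16 h compound treatment at 37 C in 2% charcoal-stripped FBS medium.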

A short description of assay [14]: qHTS assay to identify small molecule antagonists of the TGF-beta/Smad signaling pathway - cell viability counter screen (AID 1346824). Further: nearly all actives have a fitted effect of over 50% in size. An outline of the steps:
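SBE-bla HEK 293T cells, incubated overnight, then compound plus 0.25 ng/mL TGF-beta1 (stock added) for 5 hr at 37 C. Viability was read in the same wells by CellTiter-Glo luminescence after 30 min at room temperature.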

Assay [15] can be described thus: qHTS assay to identify small molecule agonists of the TGF-beta/Smad signaling pathway - cell viability counter screen (AID 1346829). Further: top concentration of the series differs between compounds; nearly all actives have a fitted effect of over 45% in size. An outline of the steps:
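HEK 293T SBE-bla line, 5 hr compound exposure at 37 C, multiplexed CellTiter-Glo viability read by luminescence.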

The nature of assay [16]: qHTS assay to identify small molecule agonists of the TGF-beta/Smad signaling pathway (AID 1346859; active means well fitted activation curve with a large enough effect in the signal ratio in the repeat runs, not every such curve was filed as active; the % refers to the signal ratio; further: series mostly up to about 77 µM). An outline of the steps: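 Fluorescence (ex 405 nm; em 460 and 530 nm) was read 2 h after LiveBLAzer FRET substrate at RT. The preceding compound treatment of overnight-plated SBE-bla HEK293T cells lasted 5 h at 37 C.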
Assay [17] concerns the target Thyrotropin-releasing hormone receptor (Homo sapiens) (UniProt P34981). Nature of the assay: qHTS assay to identify small molecule antagonists of the thyrotropin-releasing hormone receptor (TRHR) signaling pathway (AID 1346877; active means well fitted inhibition curve with a large enough effect in the repeat runs, not every such curve was filed as active; further: series mostly up to about 51 µM). In outline:
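Intracellular calcium fluorescence, read kinetically every second over 3 min, reports TRH-evoked signalling in HEK293 cells carrying TRHR. Test compounds were added 5 min ahead of a 1 nM TRH challenge.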

For assay [18], the target named is Androgen receptor (Homo sapiens) (UniProt P10275). Nature of the assay: qHTS assay to identify small molecule agonists of the androgen receptor (AR) signaling pathway in the presence of an antagonist (AID 1259381; calls by dose curve; further: nearly all actives have a fitted effect of over 15% in size). An outline of the steps:
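MDA-kb2 cells, 3,000/well, rested 5hr at 37C/0% CO2 → nilutamide 3.0uM final or buffer → compounds, 15 conc. → 16hr at 37C → ONE-Glo, 30min RT → luminescence.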

For assay [19], the target named is Estrogen receptor beta (Homo sapiens) (UniProt Q92731). Nature of the assay: qHTS assay to identify small molecule agonists of the estrogen receptor beta (ER-beta) signaling pathway (AID 1259377; active means well fitted activation curve with a large enough effect in the signal ratio in the repeat runs, not every such curve was filed as active; the % refers to the signal ratio). An outline of the steps:
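Ratiometric beta-lactamase FRET read-out came after 2 h substrate loading at room temperature. It followed 16 h compound treatment at 37C of GripTite HEK293T cells carrying a UAS-bla reporter, plated in 2% charcoal-stripped FBS medium.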

For assay [20] the target is unchanged. Nature of the assay: qHTS assay to identify small molecule antagonists of the estrogen receptor beta (ER-beta) signaling pathway (AID 1259378; active means well fitted inhibition curve with a large enough effect in the signal ratio in the repeat runs, not every such curve was filed as active; the % refers to the signal ratio). In outline:
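ER-beta-UAS-bla HEK293T cells in 2% charcoal-stripped FBS medium treated with compound plus 1nM final 17-beta-estradiol for 16 hr at 37C. Beta-lactamase reporter read by FRET substrate fluorescence after 2 hours at room temperature.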

Results filed as inconclusive are left out. Activity calls are given as the source filed them. Unless noted, the call rests on the fitted dose curve; in most records, active means well fitted curve in the direction sought with a large enough effect in the repeat runs; inconclusive means weak or mixed curves; inactive means no such curve, though single readings can be large; an effect the other way counts as inactive or inconclusive.

Chain of Thyrotropin-releasing hormone receptor (Homo sapiens) (P34981 whole entry, looked up): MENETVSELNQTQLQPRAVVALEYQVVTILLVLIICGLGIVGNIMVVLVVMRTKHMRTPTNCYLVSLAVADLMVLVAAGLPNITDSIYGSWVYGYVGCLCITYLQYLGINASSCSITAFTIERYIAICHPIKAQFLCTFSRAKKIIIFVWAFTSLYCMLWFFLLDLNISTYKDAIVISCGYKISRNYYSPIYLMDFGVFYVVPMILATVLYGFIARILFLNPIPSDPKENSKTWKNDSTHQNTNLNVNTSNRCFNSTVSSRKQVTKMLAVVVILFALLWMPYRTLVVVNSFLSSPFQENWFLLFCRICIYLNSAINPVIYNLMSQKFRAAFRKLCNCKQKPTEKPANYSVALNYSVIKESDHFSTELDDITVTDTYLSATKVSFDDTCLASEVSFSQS
Chain of Androgen receptor (Homo sapiens) (P10275 whole entry, looked up): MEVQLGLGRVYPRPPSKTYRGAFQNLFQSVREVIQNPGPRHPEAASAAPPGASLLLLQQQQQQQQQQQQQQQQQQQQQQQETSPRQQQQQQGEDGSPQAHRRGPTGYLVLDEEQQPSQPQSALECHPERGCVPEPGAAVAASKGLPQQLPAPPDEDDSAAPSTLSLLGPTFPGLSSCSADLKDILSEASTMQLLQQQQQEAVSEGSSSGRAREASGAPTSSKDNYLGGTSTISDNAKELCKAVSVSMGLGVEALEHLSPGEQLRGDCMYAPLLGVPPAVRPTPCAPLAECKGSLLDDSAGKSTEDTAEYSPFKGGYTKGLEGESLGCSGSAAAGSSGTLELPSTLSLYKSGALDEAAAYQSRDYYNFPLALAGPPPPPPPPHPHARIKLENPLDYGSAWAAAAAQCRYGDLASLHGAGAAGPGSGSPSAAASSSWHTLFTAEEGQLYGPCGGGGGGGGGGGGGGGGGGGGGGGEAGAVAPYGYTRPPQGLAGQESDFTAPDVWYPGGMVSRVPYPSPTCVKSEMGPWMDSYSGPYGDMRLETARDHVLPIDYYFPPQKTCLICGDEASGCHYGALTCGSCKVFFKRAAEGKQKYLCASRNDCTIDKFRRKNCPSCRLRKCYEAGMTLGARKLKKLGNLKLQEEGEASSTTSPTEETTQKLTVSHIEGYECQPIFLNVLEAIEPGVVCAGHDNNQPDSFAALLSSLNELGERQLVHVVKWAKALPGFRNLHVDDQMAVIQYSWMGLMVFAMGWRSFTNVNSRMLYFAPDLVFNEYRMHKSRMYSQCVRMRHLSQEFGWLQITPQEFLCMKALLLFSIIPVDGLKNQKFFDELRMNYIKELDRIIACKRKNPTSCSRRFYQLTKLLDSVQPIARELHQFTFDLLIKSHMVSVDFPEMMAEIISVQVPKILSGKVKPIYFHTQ
Chain of Estrogen receptor beta (Homo sapiens) (Q92731 whole entry, looked up): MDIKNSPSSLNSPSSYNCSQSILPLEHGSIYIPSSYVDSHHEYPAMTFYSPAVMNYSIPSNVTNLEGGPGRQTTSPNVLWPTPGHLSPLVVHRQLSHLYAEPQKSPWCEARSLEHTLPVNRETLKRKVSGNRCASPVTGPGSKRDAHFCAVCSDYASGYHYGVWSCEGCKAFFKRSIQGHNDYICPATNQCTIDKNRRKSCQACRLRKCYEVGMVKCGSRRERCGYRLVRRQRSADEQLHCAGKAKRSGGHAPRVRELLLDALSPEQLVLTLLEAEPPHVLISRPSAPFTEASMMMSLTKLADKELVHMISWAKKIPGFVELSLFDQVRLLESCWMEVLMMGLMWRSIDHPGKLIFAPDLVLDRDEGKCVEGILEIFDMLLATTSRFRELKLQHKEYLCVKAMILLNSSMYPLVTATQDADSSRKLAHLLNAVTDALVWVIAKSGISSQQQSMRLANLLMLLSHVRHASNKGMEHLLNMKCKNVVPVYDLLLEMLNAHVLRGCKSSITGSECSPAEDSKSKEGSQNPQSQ

As to `ClC=C(Cl)Cl`, the Potency entry in assay [1], in assay [2], in assay [3], in assay [4], in [5] and in [6] was “inactive” each time. Also, the Potency entry in [8], in [9], in [10], in assay [11], in assay [12] and in assay [13] was “inactive” each time. Besides, the Potency result in assay [14], in assay [15] and in assay [17] was “inactive” throughout. Further, the compound was called inactive in [7] and in assay [16].

Consider `N#Cc1cc(I)c(O)c(I)c1`, for which the Potency result in assay [1], in assay [4], in [18], in assay [5], in assay [10] and in assay [14] was “inactive” in each case. Also, the Potency entry in [15] and in assay [17] was “inactive” in each case. For the same compound, the Potency in assay [2] is 24.3 µM (active); in assay [9] it was 48.6 µM (active). Besides, the call in assay [7] and in assay [16] was inactive.

As to `O=C(OC1CCCCC1)c1ccccc1C(=O)OC1CCCCC1`, the Potency entry in assay [1], in assay [3], in assay [8], in assay [12], in [15] and in assay [17] was “inactive” throughout. Moreover, the Potency was 51.2 µM (active) in [2] and 16.2 µM (active) in assay [11]. Further, the result in [7] and in [16] was inactive.

For `C=CCCl`, the Potency entry in assay [1], in assay [2], in assay [3], in assay [4], in [5] and in assay [6] was “inactive” throughout. In addition, the Potency entry in assay [8], in assay [9], in [10], in assay [11], in assay [12] and in assay [13] was “inactive” each time. Moreover, the Potency result in assay [14], in assay [15] and in assay [17] was “inactive” throughout. The compound was classed as inactive in assay [7] and in [16].

Regarding `O=C=Nc1ccc(Cl)cc1`, the Potency result in [1], in assay [19], in [20], in [3], in assay [6] and in assay [9] was “inactive” in each case. The Potency result in [14], in assay [15] and in [17] was “inactive” in each case. In addition, in assay [4], the Potency is 2.43 µM (active). Besides, the compound was classed as inactive in assay [16].

With `O=C(Nc1ccccc1)Nc1ccnc(Cl)c1`, the Potency entry in [1], in assay [18], in assay [5], in [10] and in assay [15] was “inactive” throughout. For the same compound, the Potency in assay [2] was 2.17 µM (active); in assay [3] it was 61.1 µM (active). Besides, the compound was called inactive in [7] and in assay [16].

Consider `COC(=O)c1cncn1C(C)c1ccccc1` (stereo unspecified), for which the Potency entry in assay [1], in [2], in assay [3], in assay [4], in [5] and in assay [6] was “inactive” in each case. For the same compound, the Potency result in [8], in [9], in assay [10], in assay [11], in assay [12] and in assay [14] was “inactive” throughout. Besides, the Potency result in assay [15] is “inactive”. Also, the call in [7] and in assay [16] was inactive.
